Screens: PubChem, National Center for Advancing Translational Sciences (NCATS)
Rows were chosen to be rich in hits. Some 21% of all compounds tested hit in one or more screens of this group.
Pf growth 48h – Primary qHTS for delayed death inhibitors of the malarial parasite plastid, 48 hour incubation; P. falciparum luciferase growth in erythrocytes, 48 h; Potency, µM (titrated, usually from 28.7 µM), usual class: inhibitors; 5.9% of 310,000 active; AID 504832, 2011
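In quantitative HTS format, infected erythrocytes bearing luciferase-reporter parasites were treated for a single generation at 37 C. Luminescence after adding detection reagent served as the growth measure.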
Pf growth 96h – Primary qHTS for delayed death inhibitors of the malarial parasite plastid, 96 hour incubation | P. falciparum luciferase reporter growth, 96 h | Potency, µM (titrated, usually from 28.7 µM), hits mostly inhibitors | 6.9% of 320,000 active | AID 504834, 2011
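96 h incubation, 37 C, 5% CO2, of luciferase-reporter P. falciparum-infected RBCs (2% hematocrit, 0.05% parasitemia final) with test compounds; endpoint luminescence.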
Shiga toxin inh – A qHTS for Small Molecule Inhibitors of Shiga Toxin. Vero cells, Shiga toxin protein synthesis inhibition reporter. 9.2% of 290,000 active. inhibition, % at 38.7 µM. AID 2315, 2010; in the data active means inhibition mostly above about 28%, no sharp cut-off; inactive means mostly below about 43%
NS1 inh – qHTS Assay for Inhibitors of Influenza NS1 Protein Function | Potency, µM (titrated, usually from 46.1 µM) | 0.4% of 270,000 active | AID 2326, 2010; calls by dose curve; further: actives are rising curves; nearly all actives have a fitted effect of over 50% in size
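Growth recovery, yeast-based: influenza A NS1 expressed in S. cerevisiae causes slow growth, and suppressors are detected by OD600. The parent strain without NS1 is used as positive control.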
SARS PLpro yeast – qHTS of Yeast-based Assay for SARS-CoV PLP. S. cerevisiae expressing SARS-CoV PLpro, growth rescue. Potency, µM (doses to about 32.9 µM), most hits filed as activators. 0.19% of 330,000 active. AID 485353, 2010; calls by dose curve; further: nearly all actives have a fitted effect of over 55% in size
Cycloheximide cs – Cycloheximide Counterscreen for Small Molecule Inhibitors of Shiga Toxin; cell reporter, cycloheximide protein synthesis inhibition counterscreen; max response, %; 12% of 300,000 active; AID 2314, 2010; in the data active means max response mostly above about 13%, no sharp cut-off; inactive means mostly below about 14%; further: read at 38.3 µM for the half of the compounds with a filed dose
Numbers stand for hits; – = inactive; ? = inconclusive; · = not tested or not shown; [ ] = another dose, or the depositor's remark. Unless noted, the call rests on the fitted dose curve; in most records, active means well fitted inhibition curve with a large enough effect; inconclusive means small, poorly fitted or top-dose-only effect, or another doubt; inactive means no such curve, though single readings can be large or run the other way.

SMILES	Pf growth 48h	Pf growth 96h	Shiga toxin inh	NS1 inh	SARS PLpro yeast	Cycloheximide cs
S=C(Nc1ccc(Oc2ccccc2)cc1)N1CCOCC1	–	1.17µM	–	–	–	12.3
COc1cc(C(=O)O/N=C(\N)Cc2ccc([N+](=O)[O-])cc2)cc(OC)c1OC	?	?	–	–	–	–
Cc1ccc(-c2csc(N3CCC[C@@H]3C(=O)NCCn3c(-c4ccncc4)nc4ccccc43)n2)cc1	?	3.29µM	–	–	–	–
COc1ccccc1-n1c(C)nnc1SCC(N)=O	–	–	–	–	–	–
COc1ccccc1-n1c(SCC(N)=O)nnc1-c1ccccc1	–	1.7µM	–	–	–	–
CC(C)CC(c1nnnn1C1CCCC1)N1CCC(C(N)=O)CC1 (stereo not given)	–	–	–	·	–	–
Cc1ccc(C)c(-c2nnc(OCC(=O)Nc3cc(C)on3)c3ccccc23)c1	?	?	–	–	–	–
CCC/C=C/C=C/C(=O)OC1/C(=C/C(=O)OC)CC2CC(C(C)O)OC(=O)CC(O)CC3CC(OC(C)=O)C(C)(C)C(O)(CC4C/C(=C/C(=O)OC)CC(/C=C\C(C)(C)C1(O)O2)O4)O3 (stereo not given)	3.79µM	1.51µM	·	·	·	·
COc1ccc(-c2nnc(NC(=O)c3ccc(S(=O)(=O)N4COCC4(C)C)cc3)o2)cc1	11.7µM	–	–	–	–	–
O=C(C[n+]1cn(C(F)F)c2ccccc21)c1ccc(OC(F)F)cc1	–	–	61	–	–	29
O=C(Nc1cccc(-c2nc3ncccc3o2)c1)c1cc2ccccc2o1	?	–	84.6	–	–	21.6
COc1ccc(-c2cnc3c(-c4ccc(F)cc4)cnn3c2N)cc1	–	–	121	–	–	51
CC(C)C[C@@H](NC(=O)[C@@H](O)[C@H](N)Cc1ccccc1)C(=O)O	·	·	34.3	·	·	40.5
O=C(NC1CCCCC1)c1ccc(-c2cccc([N+](=O)[O-])c2)o1	–	?	74.1	–	–	55.6
COC(=O)C1=C(c2cccc(OCc3ccccc3)c2)C[C@@H]2CC[C@H]1N2C(=O)NC1CCN(Cc2ccccc2)CC1	13µM	?	·	·	–	·
Cc1ccc(C(=O)COC(=O)c2ccncc2)cc1[N+](=O)[O-]	–	9.28µM	–	–	–	–
CC(C)(C)C(=O)O/N=C(\N)c1c(Cl)cccc1Cl	–	–	–	–	–	–
CSc1ccccc1NC(=O)Cn1c(-c2cscn2)nc2ccccc21	–	–	–	–	–	–
Cc1ccc(S(=O)(=O)NNC(=O)c2ccncc2)cc1[N+](=O)[O-]	–	1.85µM	–	–	–	–
COC(=O)c1cn(C(=O)c2cc(Br)ccc2Cl)c2ccccc12	?	–	–	–	–	–
COCCN(C(=O)COC(=O)Cc1ccc(Cl)cc1Cl)c1c(N)n(Cc2ccccc2)c(=O)[nH]c1=O	?	–	·	·	–	·
COc1ccccc1CNC(=O)c1nccnc1CO	–	–	–	–	–	–
Cc1cccc(-c2c3c(=O)n(C)c(=O)n(C)c3c3cccnn23)c1	–	–	–	–	–	–
CSc1nc2ccc(NS(=O)(=O)c3ccc4c(c3)OCCO4)cc2s1	–	–	–	–	–	–
CC(=O)c1c(C(C)=O)c(C)n(C2CCCCC2)c1C	–	1.5µM	–	–	–	–
SMILES	Pf growth 48h	Pf growth 96h	Shiga toxin inh	NS1 inh	SARS PLpro yeast	Cycloheximide cs
Cc1c(Cl)cccc1NC(=O)c1cc(-c2ccccc2O)n[nH]1	·	?	–	–	–	18.4
CCOc1ccc(C(O)c2nccn2C)cc1 (stereo not given)	–	·	107.6	–	–	42.0
Cc1ccccc1NC(=O)/C(C#N)=C/c1ccccc1C(F)(F)F	–	–	–	–	–	–
O=C(c1c(F)cccc1F)N1CCN=C1SCc1ccccc1	–	–	–	–	–	–
CCOC(=O)C(Oc1ccc2c(-c3ccccc3)cc(=O)oc2c1C)c1ccccc1 (stereo not given)	11.7µM	?	–	–	–	–
COc1ccc(N2C(=O)CCC(C(=O)N3CCCCC3)C2c2ccc(F)cc2)cc1 (stereo not given)	–	·	–	–	–	–
O=C(c1ccco1)N1CCN=C1SCc1ccc(F)cc1	–	–	–	–	–	–
CC(=O)c1ccc(Oc2ncnc3sccc23)cc1	–	–	79.5	·	–	48.1
N#C/C(=C/c1cn(-c2ccccc2)nc1-c1cccc(S(=O)(=O)N2CCCC2)c1)C(=O)NCc1ccco1	10µM	10µM	34	–	–	–
O=C(N/N=C/c1ccncc1)c1ccc(COc2cccc3cccnc23)cc1	8.28µM	?	–	·	–	–
N#C/C(=C\c1cccc(O)c1)c1nc2ccccc2o1	–	–	85.2	–	–	58.6
Cc1cc2cc(C#N)c(NCCNC(=S)NCCCN3CCOCC3)nc2cc1C	13.1µM	–	–	–	–	–
CN(C)c1ccc(/C=C2/SC(=O)N(CCN=C3NS(=O)(=O)c4ccccc43)C2=O)cc1	–	–	63.0	–	–	28.9
C=CCn1c(O)c(C(CC)=Nc2ccc3c(c2)CCC3)c(=O)[nH]c1=O	–	–	–	–	–	–
Oc1ccccc1C1NCc2ccccc2-n2cccc21 (stereo not given)	13.1µM	–	–	–	–	–
CC1Nc2ncnc(N3CCN(c4ccccn4)CC3)c2N(Cc2ccccc2)C1=O (stereo not given)	12µM	2.6µM	·	·	–	·
CN(C)S(=O)(=O)c1cccc(C(=O)Nc2cc3c(cc2C(=O)O)OCCCO3)c1	–	–	–	–	–	–
CCCCCn1c(=O)c(C(=O)NCc2ccccc2Cl)c(O)c2ccccc21	7.38µM	?	·	–	–	–
CSc1cnc2c(N)nc(N(C)C)nc2n1	–	–	–	–	–	–
COc1ccccc1N=CC=C1OC(C)(C)C(C)(C)O1	?	–	–	·	–	10.2
Cc1ccccc1CS(=O)(=O)c1nnc([C@H](Cc2ccccc2)NC(=O)OC(C)(C)C)o1	·	?	–	–	–	39.8
Cc1ccc(CNC(=O)CNC(=O)[C@@H]2Cc3ccccc3CN2)cc1	–	–	–	–	–	–
CCOC(=O)/C(C#N)=C/c1cc(C)n(-c2ccc(Br)cc2)c1C	·	–	–	–	–	–
CCN1C(=O)/C(=C2/C=Cc3cc(C)ccc3N2CC)N(C)C1=S	?	8.3µM	–	–	–	–
CCCc1c(NC(=O)Nc2ccc(F)cc2)cnn1-c1ccc(Cl)cc1	6.6µM	?	–	–	–	–
SMILES	Pf growth 48h	Pf growth 96h	Shiga toxin inh	NS1 inh	SARS PLpro yeast	Cycloheximide cs
CCC(c1nnc(SC(C)C(=O)NC2CC2)n1-c1ccc(OC)cc1)N(C)C (stereo not given)	?	?	·	·	–	·
C=CCn1c(O)c(C(CC)=Nc2ccc(N(C)C)cc2)c(=O)[nH]c1=O	0.66µM	1.7µM	–	–	–	–
Cc1ccc(NCC(=O)Nc2c(C)n(C)n(-c3ccccc3)c2=O)cc1S(=O)(=O)N(C)C	–	–	–	–	–	–
CNC[C@H](O)c1ccc(O)c(O)c1	–	–	–	–	–	–
O=C(Cn1c(=O)sc2ccccc21)NCc1ccccn1	–	?	54.5	–	–	18.4
O=C(CCNC(=O)c1ccc(Br)cc1)NCc1ccccn1	–	–	·	·	–	·
CCNC(=S)N=Nc1c(O)[nH]c2ccc([N+](=O)[O-])cc12	?	6.57µM	–	·	–	–
CCCCN(C(=O)C1CCCC1)c1c(N)n(CC(C)C)c(=O)[nH]c1=O	–	–	·	·	–	·
N/C(=N\OC(=O)c1ccc2ccccc2c1)c1ccccc1Cl	?	–	176.4	–	–	50.8
